The list is not random: actives were taken first. Their share in the collection is about 5.4%.
VACV mCherry inh: vaccinia inhibition (mCherry reporter); 310,000 compounds, 0.63% hits; Vaccinia virus mCherry reporter infection, fluorescence; Potency, µM (highest dose often 36.5 µM), inactives show at the highest dose activity change, negative = inhibition, usual class: inhibitors; calls by dose curve; tested in A549 cells; note: nearly all actives have a fitted effect of over 35% in size
MARV entry inh: inhibitors of Marburg virus binding or cell entry; Marburg virus pseudotyped entry inhibition, cell reporter; Potency, µM (highest dose often 37.8 µM), for inactives: at the top dose activity change, negative = inhibition, usual class: inhibitors; 300,000 compounds, 1.8% hits; AID 540276; calls by dose curve; tested in HEK293 cells
FMDV antiviral: foot and mouth disease virus antiviral activity. 410,000 compounds, 1.2% hits. FMDV antiviral cell-based qHTS. Potency, µM (highest dose often 57.9 µM), without a hit: at the top dose activity change, negative = inhibition, most hits filed as inhibitors; calls by dose curve; tested in HEK293T cells; note: read-out not given here; nearly all actives have a fitted effect of over 45% in size
VACV Venus inh: inhibitors of vaccinia virus (Venus reporter); Vaccinia virus Venus reporter expression, fluorescence; Potency, µM (highest dose often 36.5 µM), for inactives: top-dose activity change, negative = inhibition, hits mostly inhibitors; 330,000 compounds, 0.46% hits; calls by dose curve; tested in A549 cells; note: nearly all actives have a fitted effect of over 30% in size
Lassa entry inh: Lassa virus entry inhibition; Lassa virus pseudotype entry inhibition, cell reporter; 300,000 compounds, 1.2% hits; Potency, µM (top dose mostly 37.9 µM), for the others: top-dose activity change, negative = inhibition, usual class: inhibitors; calls by dose curve; tested in HEK293 cells; note: nearly all actives have a fitted effect of over 50% in size
Sm TGR inh: S. mansoni TGR enzyme inhibition. Q962Y6. purified TGR, DTNB reduction, TNB absorbance 405 nm. Potency, µM (top dose mostly 114 µM), without a hit: at the top dose activity change, negative = inhibition, usual class: inhibitors. 360,000 compounds, 3% hits; active = well fitted inhibition curve with a large enough effect; inconclusive = small, poorly fitted or top-dose-only effect; inactive = no such curve, though single readings can be large or run the other way; note: nearly all actives have a fitted effect of over 60% in size
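Kinetic colorimetric format: TGR-catalysed, NADPH-driven DTNB reduction monitored via TNB absorbance. Enzyme dispensed at 20 nM; compound exposure 15 min at room temperature before reaction start.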
Starred values were filed as active, the others as inactive; [ ] = dose if it differs, or a comment. % is set by controls: 0 for no effect and ±100 for the full control effect; potency is the fitted concentration of half-maximal effect.

For Cc1cc(C(=O)Nc2ccccc2-c2nc(CNC(=O)c3cc4ccccc4cn3)c(C)o2)c(C)o1 the results were VACV mCherry inh -8%, FMDV antiviral 0% and VACV Venus inh 7%.
For COc1ccc(NC(=O)CN2C(=O)COc3ccc(S(=O)(=O)NC4CCCC4)cc32)cc1OC the results were VACV mCherry inh -3%, FMDV antiviral 8%, VACV Venus inh -3%, Lassa entry inh 14%[46.1 µM] and Sm TGR inh 0%.
For O=C1CSC(=S)N1N=Cc1ccc(Cl)cc1Cl the results were VACV mCherry inh -5%, MARV entry inh 6%, FMDV antiviral -16%, VACV Venus inh 13% and Lassa entry inh 14%.
Screening CC1=CC[C@@H](COc2ccccc2)O[C@@]2(C1)C(=O)N(Cc1ccc(F)cc1)c1ccccc12 returned MARV entry inh -2%[14.2 µM].
`CN(N=O)c1ccc(/C=C/c2ccccc2)cc1` gave VACV mCherry inh -10% and VACV Venus inh -9%.
Screening CCOC(=O)/C(=C\c1cn(C)c2ccccc12)[N+](=O)[O-] returned VACV mCherry inh inconclusive, MARV entry inh 14%, FMDV antiviral 28µM*, VACV Venus inh -23%, Lassa entry inh 0% and Sm TGR inh inconclusive.
For Cc1ccc(S(=O)(=O)N2CCN(c3nc(-c4cccs4)nc4ncccc34)CC2)cc1 the results were VACV mCherry inh -22% and VACV Venus inh inconclusive.
For Cc1cc(NC(=O)c2cccs2)cc(-c2nc3cc(Cl)ccc3o2)c1O the results were VACV mCherry inh -7%, MARV entry inh -10%[46.1 µM], FMDV antiviral -19%, VACV Venus inh -6%, Lassa entry inh 1%[46.1 µM] and Sm TGR inh 10%.
`CCc1ccc(-c2nc(SCC(=O)NCCOC)c(-c3ccc(C)cc3)[nH]2)cc1` gave VACV mCherry inh -24%, MARV entry inh 4%[46.1 µM], FMDV antiviral -11%, VACV Venus inh -19%, Lassa entry inh 2%[46.1 µM] and Sm TGR inh 0%.
`CSC(=Nc1ccccc1)N=C(SCc1ccccc1)N(C)C` gave VACV mCherry inh inconclusive, MARV entry inh inconclusive, FMDV antiviral inconclusive, VACV Venus inh inconclusive and Lassa entry inh 13µM*.
For Cc1ccc(-c2cc(C(=O)N3CCCC(C(F)(F)F)C3)c3ccccc3n2)o1 (configuration not stated) the results were VACV mCherry inh inactive, MARV entry inh 24%, FMDV antiviral -2%, VACV Venus inh -10%, Lassa entry inh -24% and Sm TGR inh 28µM*.
CC(C)C(=O)N1N=C(c2ccc(NS(C)(=O)=O)cc2)CC1c1cccs1 (configuration not stated) was read as VACV mCherry inh -14%, MARV entry inh inconclusive, FMDV antiviral 19%, VACV Venus inh -26%, Lassa entry inh inconclusive and Sm TGR inh -16%.
For O=C(Nc1ccc(Cl)cc1)N1CCN(c2ccc3nnc(-c4ccccc4)n3n2)CC1 the results were VACV mCherry inh 10µM*, MARV entry inh -26%[46.1 µM], FMDV antiviral -7%, VACV Venus inh inconclusive and Sm TGR inh 4%.
Screening CCC[C@@H]1[C@@H]2C(=O)N(c3ccccc3OC)C(=O)[C@H]2ON1c1ccccc1 returned MARV entry inh 2%.
O=C(c1ccncc1)N1CCC2(CC1)CN(c1ccccn1)C2 was read as FMDV antiviral -16%.
Screening COc1ccc(-c2cn(-c3ccc(OC)cc3)c3[n+]2-c2ccccc2CC3)cc1 returned VACV mCherry inh -22%, MARV entry inh inconclusive, FMDV antiviral 16µM*, VACV Venus inh -20%, Lassa entry inh inconclusive and Sm TGR inh -10%.
O=C(Nc1ccccc1C(=O)Nc1nnc(C(F)(F)F)s1)c1ccccc1 was read as VACV mCherry inh inconclusive, MARV entry inh 4µM*, FMDV antiviral inconclusive, VACV Venus inh inconclusive, Lassa entry inh 10µM* and Sm TGR inh 3%.
COCC(=O)Nc1nc2n(n1)C(c1ccccc1Cl)CC(c1ccc(OC)cc1)N2 (configuration not stated) was read as MARV entry inh -5%, FMDV antiviral -15%, Lassa entry inh -5% and Sm TGR inh 40µM*.
`O=[N+]([O-])c1ccc(N2CCN(Cc3ccccc3)CC2)s1` gave VACV mCherry inh inactive, MARV entry inh 16%[46.1 µM], FMDV antiviral -17%, VACV Venus inh -19%, Lassa entry inh 1%[46.1 µM] and Sm TGR inh -17%.
`CC(C)(C)c1ccc(Oc2ccc(NC(=O)c3cccs3)cn2)cc1` gave VACV mCherry inh -17%, MARV entry inh 13µM*, FMDV antiviral 13µM*, VACV Venus inh inconclusive, Lassa entry inh inconclusive and Sm TGR inh -1%.
